C diff growth = C. difficile growth inhibitors, primary screen, HTS; Clostridium difficile clinical isolate growth, OD600, 24 h; active compounds read low; growth activity, negative = inhibition, % at 16 µg/mL (by protocol); 86,000 tested, 0.25% active; AID 1259249, 2017;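 active means mean growth activity at or below -80% and every replicate also at or below -80%; inconclusive means mean at or below -80% but some replicate above -80%; inactive means mean growth activity above -80%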
T cruzi growth-1 = T. cruzi intracellular proliferation inhibitors, primary screen, cell-based, beta-gal Tulahuen parasites, NIH3T3 host, luminescence | T. cruzi beta-gal in NIH3T3, GalScreen luminescence, 90 h | inhibition, % at 8.34 µM | 77,000 tested, 5.9% active;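 active means mean inhibition above about 93%, with at least 55% of replicates each passing it, limit read from the data, passing the limit was not always enough; inconclusive means only one of those two conditions holds; inactive means neither condition holds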
Pf Dd2 inh = P. falciparum Dd2 growth inhibitors, primary screen, SYBR Green fluorescence, single dose replicates. 72 h; active compounds read low. activity change, % at 10 µM. 94,000 tested, 2.3% active; in the data active means activity change below about -80%; inconclusive means no clear call, values can overlap the other calls
T cruzi growth-2 = T. cruzi intracellular proliferation inhibitors, confirmation, cell-based, NIH3T3 host, beta-gal parasite, luminescence, cherry-pick; shares compounds with T cruzi growth-1; inhibition, % at 8.35 µM; 5,600 tested, 72% active; T. cruzi beta-gal in NIH3T3, GalScreen luminescence, 90 h;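 active means mean replicate inhibition above about 95% and at least 55% of replicates individually reaching it, limit read from the data; inconclusive means only one of the two criteria is met; inactive means neither criterion is met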
T cruzi growth-3 = inhibitors of intracellular T. cruzi replication, confirmation, NIH3T3 host cells, beta-gal parasites, cherry-pick, set 2; shares compounds with T cruzi growth-1; inhibition, % at 2.09 µM; 5,600 tested, 21% active; AID 651740, 2012; T. cruzi beta-gal in NIH3T3, GalScreen luminescence, 90 h;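 active means mean inhibition above about 95%, with at least 55% of replicates also reaching it, limit read from the data; inconclusive means meets just one of the two conditions; inactive means meets neither condition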
NIH3T3 tox = cytotoxicity in mouse NIH/3T3 fibroblasts, confirmation, cytotoxicity control for T. cruzi proliferation inhibitor project, cell-based, cherry-pick, single point | shares compounds with T cruzi growth-1 | NIH/3T3 viability, CellTiter-Glo ATP luminescence, 90 h | cytotoxicity (signal decrease), % at 8.35 µM | 5,600 tested, 14% active;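 active means mean signal decrease across replicates above about 35% based on untreated-well scatter, with enough replicates individually passing, limit read from the data; inconclusive means no rule stated though some were filed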
3T3 cytotox 2 = NIH/3T3 fibroblast cytotoxicity, confirmation, cytotoxicity control, cell-based, cherry-pick, single point, set 2; 5,600 tested, 56% active; AID 651744, 2012; NIH/3T3 viability, CellTiter-Glo ATP luminescence, 90 h; inhibition, % at 24.9 µM; shares compounds with T cruzi growth-1;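 active means mean loss of cell viability signal at or above a set limit, and enough replicates individually reaching it; inconclusive means meets only the mean limit or only the replicate share; inactive means meets neither condition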
Large screens that a line does not name were inactive (follow-up assays come after a bar, where shown). In the library only some 6.7% were active in any assay of this set; here they are far more common.

CC(=O)N(C)C[C@H]1Oc2cc(-c3ccccc3C)ccc2S(=O)(=O)N([C@H](C)CO)C[C@@H]1C	none
Cc1noc(C)c1S(=O)(=O)N(C)C[C@@H]1OCCCC[C@@H](C)Oc2ccc(NS(=O)(=O)c3ccc(F)cc3)cc2C(=O)N([C@@H](C)CO)C[C@@H]1C	none
COc1ccc(NC(=O)Nc2ccc3c(c2)C(=O)N([C@H](C)CO)C[C@H](C)[C@@H](CN(C)S(=O)(=O)c2ccc(Cl)cc2)OCCCC[C@@H](C)O3)cc1	none
COc1cccc(S(=O)(=O)N(C)C[C@@H]2Oc3ncc(C#CC(C)C)cc3C(=O)N([C@@H](C)CO)C[C@@H]2C)c1	none
C[C@@H]1CN([C@H](C)CO)C(=O)c2cc(NC(=O)Nc3cccc4ccccc34)ccc2O[C@@H](C)CCCCO[C@H]1CN(C)S(=O)(=O)c1ccccc1	none
O=C(C[C@H]1C=C[C@@H](NC(=O)C2CC2)[C@@H](CO)O1)Nc1ccccc1	none
COc1ccccc1-c1ccc2c(c1)O[C@H](CN(C)C(=O)c1ccccc1)[C@H](C)CN([C@H](C)CO)S2(=O)=O	none
C[C@H]1CN([C@@H](C)CO)C(=O)CCCn2nncc2CO[C@@H]1CN(C)Cc1ccc(C(=O)Nc2ccccc2N)cc1	T cruzi growth-1 102.7 | T cruzi growth-2 110.9 | T cruzi growth-3 inactive | NIH3T3 tox inactive | 3T3 cytotox 2 inactive
COCCNC[C@@H]1[C@@H](c2ccccc2)[C@@H](CO)N1c1nc(C)c(C)s1	none
OC[C@@H]1[C@H](c2ccc(/C=C/c3ccccc3)cc2)[C@H]2CN(Cc3cncnc3)CCCCN12	none
OC[C@@H]1[C@H](c2ccc(-c3cccc(F)c3)cc2)[C@@H]2CN(Cc3cncnc3)CCCCN12	T cruzi growth-1 123.1 | T cruzi growth-2 102.5 | T cruzi growth-3 inactive | NIH3T3 tox inactive | 3T3 cytotox 2 inactive
C[C@@H]1CN([C@@H](C)CO)C(=O)c2cc(N(C)C)ccc2O[C@@H]1CN(C)Cc1ccc(C(=O)Nc2ccccc2N)cc1	T cruzi growth-1 104 | T cruzi growth-2 inactive | T cruzi growth-3 inactive | NIH3T3 tox inactive | 3T3 cytotox 2 inactive
CO[C@H](CN(C)C(=O)Nc1ccc(C(F)(F)F)cc1)[C@@H](C)CN(Cc1ccccc1Cl)[C@H](C)CO	T cruzi growth-1 98 (no result: C diff growth) | T cruzi growth-2 103 | T cruzi growth-3 inactive | NIH3T3 tox 45 | 3T3 cytotox 2 103
C[C@H]1CN([C@@H](C)CO)C(=O)CCCn2nncc2CO[C@@H]1CN(C)Cc1cccnc1	none (no result: C diff growth)
Cc1noc(C)c1NC(=O)N(C)C[C@H]1OCCCC[C@H](C)Oc2ccc(NS(=O)(=O)c3c(C)noc3C)cc2C(=O)N([C@H](C)CO)C[C@@H]1C	none
C[C@@H]1CCCCO[C@@H](CN(C)S(=O)(=O)c2ccccc2)[C@@H](C)CN([C@H](C)CO)C(=O)c2cc(NS(C)(=O)=O)ccc2O1	none
Cc1noc(C)c1NC(=O)Nc1cccc2c1O[C@H](CN(C)Cc1ccncc1)[C@@H](C)CN([C@H](C)CO)C2=O	none
C[C@@H]1CCCCO[C@@H](CN(C)S(=O)(=O)c2ccc(F)cc2)[C@@H](C)CN([C@@H](C)CO)C(=O)c2cc(NS(=O)(=O)c3ccccc3)ccc2O1	none
C[C@H](CO)N1C[C@H](C)[C@H](CN(C)CC2CCCCC2)OCCCC[C@H](C)Oc2ccc(NC(=O)Nc3ccc(F)cc3)cc2C1=O	T cruzi growth-1 115.5, Pf Dd2 inh -86.7 | T cruzi growth-2 inactive | T cruzi growth-3 101.6 | NIH3T3 tox 117.7 | 3T3 cytotox 2 102.3
C[C@@H]1CN([C@@H](C)CO)C(=O)c2cc(NC(=O)Nc3ccc(C(F)(F)F)cc3)ccc2O[C@@H](C)CCCCO[C@@H]1CN(C)Cc1ccc2c(c1)OCO2	T cruzi growth-1 123 | T cruzi growth-2 98 | T cruzi growth-3 113 | NIH3T3 tox inactive | 3T3 cytotox 2 inactive
C[C@H]1CN([C@@H](C)CO)C(=O)c2cc(C#CCN(C)C)cnc2O[C@@H]1CN(C)C(=O)NC1CCCC1	none
C[C@@H]1CCCCO[C@@H](CN(C)S(=O)(=O)c2ccc(Cl)cc2)[C@@H](C)CN([C@H](C)CO)C(=O)c2cc(NC(=O)CCC(F)(F)F)ccc2O1	none
COc1cccc(S(=O)(=O)Nc2ccc3c(c2)OC[C@@H](C)N(Cc2cc(F)ccc2F)C[C@@H](C)[C@H](OC)CN(C)C3=O)c1	T cruzi growth-1 102 (no result: C diff growth) | T cruzi growth-2 107 | T cruzi growth-3 inactive | NIH3T3 tox inactive | 3T3 cytotox 2 inactive
C[C@H](CO)N1C[C@H](C)[C@@H](CN(C)S(=O)(=O)c2ccccc2)Oc2ccc(NC(=O)c3ccncc3)cc2CC1=O	none (no result: T cruzi growth-1)
Cc1cccc(S(=O)(=O)N2CCCCN3[C@H](CO)[C@@H](c4ccc(C#CC(C)C)cc4)[C@H]3C2)c1	T cruzi growth-1 inconclusive | T cruzi growth-2 101.6 | T cruzi growth-3 inconclusive | NIH3T3 tox inactive | 3T3 cytotox 2 103.2
CC(C)NC(=O)N[C@H]1C=C[C@H](CC(=O)NC2Cc3ccccc3C2)O[C@@H]1CO	none
Cc1ccccc1S(=O)(=O)N1[C@H](C#N)[C@H](c2ccc(-c3ccc(F)cc3)cc2)[C@H]1CO	T cruzi growth-1 101 | T cruzi growth-2 101 | T cruzi growth-3 inactive | NIH3T3 tox inconclusive | 3T3 cytotox 2 31
CCS(=O)(=O)Nc1ccc2c(c1)C(=O)N(C)[C@@H]1CC[C@@H](CC(=O)OC)O[C@H]1CO2	none
C[C@H](CO)N1C[C@H](C)[C@@H](CN(C)C)Oc2ccc(NC(=O)Cc3cn(C)c4ccccc34)cc2CC1=O	none (no result: T cruzi growth-1)
Cc1ccc(-c2ccc3c(c2)O[C@@H](CN(C)C(=O)Nc2ccccc2)[C@@H](C)CN([C@H](C)CO)S3(=O)=O)cc1	none (no result: T cruzi growth-1)
C[C@H](CO)N1C[C@H](C)[C@H](CN(C)Cc2ccccn2)Oc2cc(-c3ccncc3)ccc2S1(=O)=O	T cruzi growth-1 105.9 | T cruzi growth-2 inactive | T cruzi growth-3 inactive | NIH3T3 tox inactive | 3T3 cytotox 2 inactive
CN1C(=O)c2cc(NC(=O)c3ccccc3)ccc2OC[C@@H]2O[C@H](CC(=O)NC3CCCC3)CC[C@H]21	none
O=C(N[C@@H]1CC[C@@H](CCn2cc(C3(O)CCCC3)nn2)O[C@@H]1CO)C1CCOCC1	none (no result: C diff growth)
